# Screens from PubChem BioAssay.
# Shown are actives, neighbours in structure and some others; about 2.8% of the full set was active somewhere.
# Bim-Mcl-1: human Bim-Mcl-1 interaction inhibition; 190,000 tested, 0.1% active; inhibition, % at 10 µM; Q07820; Bead-based flow cytometry, Bim peptide-Mcl-1 binding; in the data active means inhibition above about 40%;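 further: 0% = no compound tracer wells and 100% = peptide blocker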
# Target sequence (Q07820 whole entry, looked up): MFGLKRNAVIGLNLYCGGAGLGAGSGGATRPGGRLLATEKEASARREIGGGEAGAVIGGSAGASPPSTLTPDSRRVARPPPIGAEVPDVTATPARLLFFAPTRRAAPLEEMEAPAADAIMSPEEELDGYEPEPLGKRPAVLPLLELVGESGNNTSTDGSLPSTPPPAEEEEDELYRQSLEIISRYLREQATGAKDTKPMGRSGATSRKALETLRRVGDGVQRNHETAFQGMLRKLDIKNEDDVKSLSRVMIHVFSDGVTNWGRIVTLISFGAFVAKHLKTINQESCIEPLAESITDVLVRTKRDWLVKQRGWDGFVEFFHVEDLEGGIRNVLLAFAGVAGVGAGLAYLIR
# L929 necroptosis: L929 zVAD cell death inhibition; L929 zVAD necroptosis rescue, ATP luminescence, 24 h; with zVAD 60 µM; 220,000 tested, 0.38% active; AID 1377; viability rescue, % at 10 µM;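 active means activation, scaled between plate controls, above about 75%, limit read from the data; inactive means activation under that limit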;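 further: 0% = zVAD with DMSO and 100% = DMSO alone without zVAD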
# TNF necrop inh: blocks TNF-alpha induced death of Jurkat FADD-/- cells. Jurkat FADD-/- TNF necroptosis rescue, ATP luminescence, 24 h; 0 = TNF only, 100 = no-TNF cells. activation (protection from cell death), % at 10 µM. 220,000 tested, 0.068% active. AID 463075;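 active means activation, meaning protection from cell death, of at least 50% relative to plate controls; inactive means activation below 50%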;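 further: necroptosis triggered by 40 ng/mL TNF-alpha added together with compound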
# Calpain2 inh: blocks pig calpain II enzyme activity; purified calpain II, fluorogenic peptide substrate, 30 min; inhibition, % at 16 µM; 220,000 tested, 0.37% active; AID 1236;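 active means inhibition above about 50%, limit read from the data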
# Mcl1 Bid PPI: disrupts binding of human Mcl-1 to Bid peptide. AID 1021. 220,000 tested, 0.97% active. TR-FRET Mcl-1/Bid-Dy647 peptide binding, 1536-well. Q07820. inhibition, % at 21.7 µM;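 active means compounds that cut the binding signal by more than half at the single screening dose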;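 further: His-tagged Mcl-1 with europium anti-His antibody binding Bid BH3 peptide; 0% = Mcl-1 plus peptide wells and 100% = peptide-only wells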
# Mcl1-Noxa inh: disrupts binding of human Mcl-1 to Noxa peptide; Q07820; TR-FRET Mcl-1/Noxa peptide binding, 2 h; inhibition, % at 21.7 µM; AID 1022; 220,000 tested, 1.5% active;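 active means compounds that cut the protein-peptide binding signal by more than 50% relative to plate controls in a single-dose test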;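 further: His-tagged Mcl-1 with rhodamine Noxa BH3 peptide and terbium anti-His antibody; 0% = Mcl-1 plus Noxa peptide wells and 100% = peptide-only wells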
# zVAD necrop conf: confirmed blocker of zVAD induced death in L929 cells; shares compounds with L929 necroptosis; L929 zVAD-induced necroptosis rescue, ATP luminescence, 24 h; activation (protection from necroptosis), % at 10 µM; 760 tested, 16% active; AID 463117;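 active means mean protection from necroptosis of at least 50% over duplicate tests; inactive means mean protection below 50%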;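 further: 0% = cells with zVAD alone and 100% = vehicle cells without zVAD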
# An asterisk follows results filed as active; i = inactive; . = not tested or not shown.
SMILES,Bim-Mcl-1,L929 necroptosis,TNF necrop inh,Calpain2 inh,Mcl1 Bid PPI,Mcl1-Noxa inh,zVAD necrop conf
CN(C)/C=C/C(=O)c1ccc(-n2cccc2)cc1,-2,77*,0,29,-34,12,3
O=c1c2ccccc2nc(/C=C/c2ccccc2)n1CCc1ccccc1,-4,1,0,16,12,5,.
O=[N+]([O-])c1cccc(-c2nnc(-c3ccccc3)o2)c1,1,6,-1,-19,-22,-6,.
CCCCNC(=O)Nc1nc2ccc(CC)cc2s1,0,78*,8,14,-6,-4,2
CC(NC(=O)c1ccco1)c1ccc2c(c1)OCCO2 (centres undefined),-5,0,1,-1,-5,4,.
COC/C=C/C1=CC2=CC(=O)C(C)(OC(=O)C3CCCC3)C(=O)C2=CO1 (centres undefined),.,-1,0,-77,-48,49,.
Cc1ccc2c(C)nc(Nc3nc(CSc4nc5ccccc5[nH]4)cc(=O)[nH]3)nc2c1,-3,87*,-22,-179,-11,7,53*
CSc1sc(C(=O)NC(=O)NCc2ccncc2)c(C)c1-c1ccon1,.,1,-5,16,5,3,.
CCOc1cc(C(=O)Nc2ccc(F)cc2)cc(Br)c1OC,-7,0,1,11,-10,2,.
Oc1ccccc1N=Cc1c(O)ccc2ccccc12,.,84*,-6,15,-35,-14,12
COc1ccc(Nc2nc(OC)nc(N3CCOCC3)n2)cc1,0,13,1,-18,-8,5,.
COc1ccccc1/C=C(/C(=O)OCC(=O)Nc1ccccc1C)c1ccccc1,3,0,1,46,12,21,.
Cc1cccc(NC(=O)Nc2ccc([N+](=O)[O-])cc2)n1,-2,76*,0,-11,11,28,40
N/C(CCN1CCCCC1)=N/O,-5,0,0,0,-7,-8,.
COc1c(-c2ccc(O)cc2)oc2cc(O)cc(O)c2c1=O,.,4,-4,5,-90,44,.
CN=C1S/C(=C\c2cc(C)n(-c3ccccc3F)c2C)C(=O)N1C,-1,78*,-13,3,-40,-8,6
O=C1NC(=S)N(C(=O)c2ccc(F)cc2)/C1=C/c1cccnc1,.,0,1,7,15,9,.
COC(=O)c1c(C)[nH]c(O)c1C=Nc1ccc(C(C)C)cc1,-1,82*,-1,23,-50,11,4
CCOc1ccc(C(C)=O)cc1CN1C(=O)NC2(CCCCCCC2)C1=O,-5,1,0,38,-16,-3,.
CN(C)S(=O)(=O)c1cccc(NC(=O)CCSc2ccc(Cl)cc2)c1,0,77*,-3,15,-13,7,42
Cc1ccc(Nc2nc(N)nc(CCl)n2)c(C)c1,.,-1,-26,7,-15,-3,.
CCCC(=O)n1nc(-c2cccnc2)nc1NCc1cccs1,0,77*,2,11,-33,8,1
OC(CN1CCN(c2ccccc2)CC1)c1c[nH]c2ccccc12 (centres undefined),0,1,0,-10,-55,6,.
O=C(NC12CC3CC(CC(C3)C1)C2)c1ccc(-c2ccc(Br)cc2)o1,-2,80*,3,-4,-18,7,35
CCN1CC=C2C(C#N)=C(N)C(C#N)(C#N)C(c3cc(Cl)ccc3Cl)C2C1 (centres undefined),-5,-1,-1,-162,-16,8,.
SMILES,Bim-Mcl-1,L929 necroptosis,TNF necrop inh,Calpain2 inh,Mcl1 Bid PPI,Mcl1-Noxa inh,zVAD necrop conf
COc1ccc(NC(=O)Nc2ccc(Br)cn2)cc1OC,0,77*,19,-24,-10,35,39
CCSc1nnc2c(n1)OC(c1ccc(C(=O)O)cc1)N(C(C)=O)c1ccccc1-2 (centres undefined),-1,1,0,-10,-5,7,.
Cn1nnnc1SCc1ccc(C(=O)Nc2nccs2)cc1,11,92*,43,17,-2,2,88*
O=C(COc1ccccc1[N+](=O)[O-])NCCC1=CCCCC1,0,1,1,22,-12,18,.
O=C(Nc1nccs1)c1cc2c(s1)-c1ccccc1OC2,0,98*,22,-86,-15,15,49
CC(C)C(=O)NC(=S)N(Cc1ccccc1)Cc1ccccc1,-3,0,1,29,2,25,.
COc1ccc([N+](=O)[O-])cc1COc1cc(C)cc2oc(=O)cc(-c3ccccc3)c12,-6,1,-8,43,-3,-4,.
Cc1cccc(NC(=O)Nc2ccc(C)c(C)c2)n1,-2,75*,-1,6,-6,5,6
CC(C)(C)c1csc(N/N=C/c2cccnc2)n1,-2,77*,0,51*,-33,22,6
CCCCNC(=O)c1ccc2c(c1)ncn2C1CCCCC1,0,79*,2,-8,6,19,33
O=c1c(O)c(-c2ccc3c(c2)OCO3)oc2ccccc12,-4,77*,-1,-343,3,23,1
CCOc1ccc(OCC)c(NC(=O)Cn2c(C)nc3ccccc3c2=O)c1,-1,-1,1,8,-15,-7,.
N#CCCCN1C(=O)C(=C(C#N)C#N)c2ccccc21,-2,76*,-1,-30,-9,5,0
CCc1ccc(OCC(=O)Nc2cccc3c2CCCC3)cc1,-2,1,2,10,1,2,.
Fc1ccc(NC(=S)N2N=CCC2c2ccccc2)cc1 (centres undefined),0,82*,94*,-9,-73,0,10
CC(=O)Nc1cccc(N(C)C)c1,-3,0,1,-18,-55,-1,.
O=C(NC1(N2CCOCC2)CC1)c1ccc(Cl)cc1,.,1,1,6,-10,-17,.
CC(=O)/C=C(\C)Nc1ccc(-c2cnc(-c3ccccc3)o2)cc1,0,96*,-4,i,-21,2,22
CS(=O)(=O)c1ccc(Cl)c(NC(=O)Cc2c(F)cccc2Cl)c1,-1,1,0,-1,-9,5,.
CC(=O)OC(C(=O)NC1CCCCC1)c1ccc(C)cc1 (centres undefined),0,0,29,-5,-4,15,.
CCC(=O)Nc1ccc(Cl)c(NC(=S)NC(=O)c2ccco2)c1,-2,26,3,6,-13,12,.
O=C(Nc1ccc(-c2csc(Nc3cccc(C(F)(F)F)c3)n2)cc1)c1ccccc1,.,83*,8,-6,-71,27,38
